From PubChem
Sampled rows, rich in hits. Any-hit rate of the full collection: about 19%.
TDP1 cell CPT: DT40-hTDP1 cell growth loss with CPT; chicken DT40 Tdp1-/-;hTDP1 cells + 20 nM CPT, ATP luminescence, 48 h; Potency, µM (top dose mostly 46.2 µM), without a hit: at the highest dose activity change, negative = growth inhibition, actives largely listed as inhibitors; hit rate 12% among 420,000; AID 686979; further: potency means the concentration at half of the fitted maximal effect; on the % scale 0 is the no-effect control and ±100 the full control effect; nearly all actives have a fitted effect of over 55% in size
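Chicken DT40 Tdp1-/- cells stably complemented with human TDP1 were seeded at 400 cells/well in medium containing 20 nM camptothecin, exposed to pin-transferred compounds, and grown at 37 °C for at least 48 hr. Viability was read as ATP luminescence.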
TGFb inhibitor: TGF-b pathway inhibition | HepG2 CAGA-GFP TGF-b/SMAD3 reporter, GFP fluorescence, 18 h; TGF-beta stimulated, 500 pg/mL final | Potency, µM (series often up to 46.1 µM), for inactives: top-dose activity, negative = inhibition, actives largely listed as inhibitors | hit rate 1.2% among 410,000; further: potency means the concentration at half of the fitted maximal effect; on the % scale 0 is the no-effect control and ±100 the full control effect; nearly all actives have a fitted effect of over 65% in size
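Cell-based qHTS in HEPG2 carrying a CAGA-GFP Smad reporter; compounds added before 500 pg/mL final TGF-beta, 18 h incubation at 37 degrees C, GFP fluorescence quantified per cell by imaging cytometry.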
S-ASM inh: human S-ASM enzyme inhibition | P17405 | placental ASM, HMU-PC fluorogenic substrate, 60 min | Potency, µM (series often up to 57.5 µM), for the others: top-dose activity change, negative = inhibition, most hits filed as inhibitors | hit rate 0.006% among 340,000 | AID 504937; further: potency means the concentration at half of the fitted maximal effect
Target sequence (P17405 47-631 limits assumed): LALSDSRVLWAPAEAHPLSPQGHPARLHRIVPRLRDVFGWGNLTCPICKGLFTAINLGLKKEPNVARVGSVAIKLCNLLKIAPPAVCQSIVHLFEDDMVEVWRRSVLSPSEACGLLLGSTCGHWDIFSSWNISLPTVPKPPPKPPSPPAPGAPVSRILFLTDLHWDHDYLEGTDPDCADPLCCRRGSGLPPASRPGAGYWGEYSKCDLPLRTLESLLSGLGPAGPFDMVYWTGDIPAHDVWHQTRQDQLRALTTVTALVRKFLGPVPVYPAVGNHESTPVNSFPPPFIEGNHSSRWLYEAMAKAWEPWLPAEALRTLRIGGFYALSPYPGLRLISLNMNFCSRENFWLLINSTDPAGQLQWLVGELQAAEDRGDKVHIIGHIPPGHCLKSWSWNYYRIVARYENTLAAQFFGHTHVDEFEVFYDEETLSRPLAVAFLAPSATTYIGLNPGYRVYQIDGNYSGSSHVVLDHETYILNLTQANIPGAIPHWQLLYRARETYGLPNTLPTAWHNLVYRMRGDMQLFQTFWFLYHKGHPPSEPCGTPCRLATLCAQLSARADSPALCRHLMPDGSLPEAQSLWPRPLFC
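HMU-PC0 cleavage (9 uM final) by human placental ASM, 60 min at 37 °C following 10 min compound exposure at RT; stopped at pH 10, fluorescence Ex 386/Em 447 nm.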
HepG2 viability: counter-screen for TGF-b inhibitors: cytotoxicity in HepG2 cells; HepG2 CAGA-GFP viability, ATP luminescence, 18 h; Potency, µM (highest dose often 46.1 µM), inactives show at the top dose activity change, negative = cytotoxicity, most hits filed as cytotoxic; AID 588856; hit rate 0.76% among 410,000; further: potency means the concentration at half of the fitted maximal effect
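HepG2 CAGA-GFP cells (1000/well, DMEM with 1% FBS) received compound, then TGF-beta at 500 pg/mL final, and were incubated 18 hours at 37 degrees C. Viability was read by CellTiter-Glo luminescence. Media-only wells were set as complete cell-killing and DMSO as no toxicity.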
IL-1B inflam inh: inhibitors of inflammasome signaling (IL-1 beta secretion). THP-1 LPS/ATP IL-1B secretion, AlphaLISA, 16 h; active compounds read low. activity change, % at 57.5 µM. hit rate 4.7% among 360,000. AID 743279; in the data active means activity change below about -50%; inconclusive means mostly about -30% to -49%; further: on the % scale 0 is the no-effect control and ±100 the full control effect
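THP-1 cells pretreated 1 hr with compounds (up to 57.5 uM final), then stimulated with LPS (250 ng/mL final) plus ATP (1.25 mM final); secreted IL-1B measured by AlphaLISA after 16 hr, decreased signal indicating inhibition.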
DT40 TDP1 no CPT: qHTS for Inhibitors of human tyrosyl-DNA phosphodiesterase 1 (TDP1): qHTS in cells in absence of CPT | hit rate 15% among 420,000 | Potency, µM (series often up to 46.2 µM), without a hit: at the highest dose activity change, negative = growth inhibition, actives largely listed as inhibitors | DT40 Tdp1-/- hTDP1 cells, no CPT, ATP luminescence, 48 h | AID 686978, 2013; further: potency means the concentration at half of the fitted maximal effect; on the % scale 0 is the no-effect control and ±100 the full control effect; nearly all actives have a fitted effect of over 55% in size
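Camptothecin absent (DMSO only). Human TDP1-complemented DT40 knockout cells, 400 cells/well, 37 °C for minimum 48 hr; ATP measured via CellTiter-Glo, 30 min dark incubation, luminescence.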
* hit, by the source's call; i = inactive; ? = inconclusive; . = no result given; [ ] = another dose, or the depositor's remark. Unless noted, the call rests on the fitted dose curve; in most records, active means well fitted curve in the direction sought with a large enough effect; inconclusive means small, poorly fitted or top-dose-only effect, or another doubt; inactive means no such curve, though single readings can be large; an effect the other way counts as inactive or inconclusive.

SMILES | TDP1 cell CPT | TGFb inhibitor | S-ASM inh | HepG2 viability | IL-1B inflam inh | DT40 TDP1 no CPT
Cc1cc(NC(=O)c2cncc(Br)c2)ccc1NC(=O)c1cc2ccccc2o1 | 13µM* | -14% | 28% | -24% | ? | 8.2µM*
Cc1cc2c(n1-c1ccc(C(=O)NCCc3ccccc3)cc1)CCC(C)C2 (configuration not stated) | 18µM* | ? | . | -32% | . | 21µM*
CCC(=O)N1c2ccccc2C(N(C(C)=O)c2ccccc2)CC1C (configuration not stated) | -9% | 11% | 6% | -13% | 134 | ?
CC(=O)Nc1cc(-c2cccc(F)c2)cn2c(-c3ccc(F)cc3)cnc12 | ? | 10% | . | -20% | 6 | 23µM*
C(/Oc1ccccc1)=C1\Nn2c(nnc2-c2cc(-c3ccccc3)n[nH]2)S1 | 7.1µM* | -10% | . | 2% | . | 20µM*
NC(=S)c1ccc[n+]([O-])c1 | -30% | -2% | 3% | -32% | 6 | -16%
CCCN(CC(=O)Nc1ccccc1C)C(=O)CCN1C(=O)c2cccc([N+](=O)[O-])c2C1=O | 6% | -5% | -5% | -5% | -51* | -19%
CCc1nn2c(=O)cc(COC(=O)c3ccccc3NC(=O)COc3ccc(C)c(C)c3)nc2s1 | 5.2µM* | 0% | . | 1% | . | 6.5µM*
CCCCCCCN1CCN=C1N(C)C | ? | ? | 6% | -2% | -3 | 16µM*
CCCCOc1ccc(CNC(=O)Cn2ncn3c(cc4cc(F)ccc43)c2=O)cc1 | -12% | 33% | . | 6% | . | -13%
CCc1nc(Nc2ccccc2O)c2oc3ccccc3c2n1 | -1% | 5% | -4% | 4% | 0 | -23%
O=C(COC(=O)C1CC2C=CC1C2)NCCc1ccccc1 (configuration not stated) | 17% | -1% | 4% | 2% | ? | -8%
COc1ccc(-c2nnc(Nc3nc4c(OC)cccc4s3)o2)cc1 | 5.2µM* | 24% | i | -51% | 104 | 18µM*
CCCCCn1c2c(c(=N)c3ccccc31)CCC2 | 1.8µM* | ? | -1% | -51% | ? | 1.5µM*
COc1ccccc1Nc1nn2c(=O)c3ccc(C(=O)NCCc4ccccc4)cc3nc2s1 | 2.3µM* | 2.2µM* | . | 3.2µM* | . | 2.9µM*
CCCCN(C)C(=O)c1cc2cc3ccc(OC)cc3nc2s1 | ? | -11% | 87% | -54% | -27 | ?
COc1ccccc1CNC(=O)CCC1N=C2c3ccccc3N=C(SCC(=O)NCCc3ccccc3)N2C1=O (configuration not stated) | -25% | -4% | . | -18% | . | -28%
COc1cccc(NC(=S)N2CCN(c3ccc([N+](=O)[O-])cc3)CC2)c1 | 6.5µM* | -23% | -12% | -3% | -18 | 10µM*
COC(=O)c1ccccc1NCCO | 8% | -19% | i | 6% | -5 | -23%
O=C(/C=C/c1cccc([N+](=O)[O-])c1)NC(=S)Nc1cccc(NC(=O)c2ccccc2Cl)c1 | 15µM* | -4% | -2% | 10% | ? | 13µM*
CCCCC(=O)N/C(N)=N/c1nc2ccccc2o1 | ? | 13% | 0% | -1% | -11 | ?
COc1ccccc1C(=O)Nc1ccnn1C1CCN(Cc2ccccc2OCCO)CC1 | -25% | ? | -3% | -38% | -21 | -19%
O=C(C1CCCN(c2ncnc3c2nc2n3CCCCC2)C1)N1CCN(c2ccc(Cl)cc2)CC1 (configuration not stated) | ? | ? | -17% | -2% | -1 | ?
COc1ccc(C(=O)CCN2CCN(c3ccccc3OC)CC2)cc1 | 3.7µM* | ? | 4% | -168% | ? | 5.2µM*
COc1cc(S(=O)(=O)N2CCOCC2)ccc1NC(=O)c1cc2c(s1)CCC2 | 16µM* | -10% | -2% | -52% | ? | 26µM*
SMILES | TDP1 cell CPT | TGFb inhibitor | S-ASM inh | HepG2 viability | IL-1B inflam inh | DT40 TDP1 no CPT
CCOC(=O)c1cc2c(c(CCO)n1)[C@H](CCO)N(S(=O)C(C)(C)C)C2 (some centres not stated) | -9% | ? | 11% | 3% | 15 | 10%
O=C(/C=C/c1ccccc1[N+](=O)[O-])OCC(=O)c1ccccc1 | -1% | 3% | -2% | -20% | 0 | -7%
COc1ccc(OC)c(S(=O)(=O)N2CCC(NC(=O)c3ccccc3)CC2)c1 | -7% | -4% | -2% | 8% | 5 | ?
CC1(C)CC(=O)C(C(=O)/C=C/NCCc2ccccc2)C(=O)C1 | -25% | 5% | -1% | 13% | 29 | ?
CCN(Cc1ccccc1)C(=O)COc1cc(=O)n(CC)c2ccccc12 | ? | -6% | 3% | -28% | -5 | 21µM*
CCCNC(=S)Nc1cccc(C(F)(F)F)c1 | -6% | 13% | 7% | -15% | 4 | -17%
O=S(=O)(c1ccc(Cl)cc1)N1CCN(CCc2ccccc2)CC1 | -24% | 10% | -2% | -4% | -5 | -21%
C#CCN(C[C@H]1[C@H](OC(=O)NCC2CCCCC2)[C@H](OC(=O)NCC2CCCCC2)C[C@H]2C(=O)N(c3ccccc3)C(=O)[C@@H]12)S(=O)(=O)c1ccc(C)cc1 | -16% | -2% | . | 2% | -3 | ?
CCOC(=O)N1CCN(C(=O)CSCC(=O)Nc2nc(-c3cccs3)cs2)CC1 | ? | 0% | -3% | -19% | -14 | ?
COc1ccccc1Cc1c(-c2ccc(Cl)cc2)nc2c(C)cc(Br)cn12 | 6.5µM* | 14µM* | . | 13µM* | 0 | 7.3µM*
COC(=O)C1CN(C(=O)C(C)Oc2ccccc2F)c2ccccc2O1 (configuration not stated) | 6% | -15% | 0% | -62% | 55 | 7%
CCn1c(C)c(C)c2cc(C(=O)NCc3cccc(C)c3)ccc21 | 23µM* | -22% | . | -17% | . | ?
CC(=O)c1cccc(NS(=O)(=O)c2ccc(C(=O)Nc3ccccc3)cc2)c1 | 18µM* | ? | -13% | -37% | -12 | 12µM*
CCc1cc(-c2n[nH]c(C)c2-c2nc3ccccc3s2)c(O)cc1OCC(=O)NN | 1% | 1% | 1% | -6% | 12 | 4%
C[C@H](O)[C@@H]1CN2CCc3c([nH]c4ccccc34)[C@@H]2C[C@@H]1N(C)C(=O)c1ccco1 | ? | ? | . | -15% | 46 | ?
